Assay results taken from the antibiotic and cytotoxicity screens of Wong et al. (2023).
The campaign covered roughly 39,000 compounds. About 3,300 (8.5%) were called active. The full list was thinned out, with actives kept by preference.

System: HepG2
Assay: cytotoxicity call (relative viability < 0.9)
Settings: 10 µM

| Compound | cytotoxicity call |
| --- | --- |
| CN(C)CC(=O)N1CC(=O)N2[C@@H](CO)[C@@H](c3ccc(C#Cc4cccnc4)cc3)[C@@H]2C1 | inactive |
| COC(=O)[C@@H]1[C@@H](c2ccc(OC)cc2)[C@H](C(=O)OC)S(=O)(=O)CS1(=O)=O | active |
| C[C@@H]1CCCCO[C@@H](CN(C)C(=O)Nc2cccc3ccccc23)[C@H](C)CN([C@@H](C)CO)C(=O)c2cc(NC(=O)Nc3cccc4ccccc34)ccc2O1 | active |
| COc1ccc(S(=O)(=O)N[C@H]2CC[C@@H](CC(=O)N3CCN(c4ccccc4)CC3)O[C@H]2CO)cc1 | inactive |
| C[C@H](CO)N1C[C@H](C)[C@H](CN(C)S(=O)(=O)c2ccc(F)cc2)OCCCC[C@H](C)Oc2ccc(NC(=O)NC3CCCCC3)cc2C1=O | active |
| COc1ccc(NC(=O)Nc2cccc3c2O[C@H](CN(C)Cc2ccc(Oc4ccccc4)cc2)[C@H](C)CN([C@@H](C)CO)C3=O)cc1 | inactive |
| C[C@H](CO)N1C[C@H](C)[C@H](CN(C)Cc2ccc(C(F)(F)F)cc2)OCc2ccccc2-c2c(n(C)c3ccccc23)C1=O | inactive |
| C=C(C)C1CCC2(C)CCC3(C)C(CCC4C5(C)CCC(O)C(C)(C)C5CCC43C)C12 (stereo not given) | inactive |
| Cc1ccc(S(=O)(=O)Nc2ccc3c(c2)CC(=O)N([C@@H](C)CO)C[C@H](C)[C@@H](CN(C)S(=O)(=O)c2ccc(F)cc2)O3)cc1 | inactive |
| CCN(CC)CCN(Cc1ccc(-c2ccc(C(F)(F)F)cc2)cc1)C(=O)Cn1c(SCc2ccc(F)cc2)nc(=O)c2c1CCC2 | active |
| COc1cc(C=CC(N)=O)cc(OC)c1OC | active |
| C[C@@H]1CN([C@@H](C)CO)C(=O)Cc2cc(NS(=O)(=O)c3cccs3)ccc2O[C@H]1CN(C)S(=O)(=O)c1cccs1 | inactive |
| Cc1nc[nH]c1CN(C)[C@H](C)C(=O)N(C)C | inactive |
| O=C(O)C[C@H]1CC[C@@H]2[C@H](COC[C@@H](O)CN2S(=O)(=O)c2ccc(F)cc2)O1 | inactive |
| C[C@@H]1CCCCO[C@@H](CN(C)C(=O)C2CCCCC2)[C@@H](C)CN([C@H](C)CO)C(=O)c2cc(NC(=O)Nc3ccc(C(F)(F)F)cc3)ccc2O1 | inactive |
| COc1ccc(CN(C)C[C@H]2OCCCC[C@@H](C)Oc3ccc(NS(=O)(=O)c4c(C)noc4C)cc3C(=O)N([C@H](C)CO)C[C@@H]2C)cc1 | inactive |
| C[C@@H]1CCCCO[C@H](CN(C)C(=O)c2ccncc2)[C@H](C)CN([C@H](C)CO)C(=O)c2cc(NS(C)(=O)=O)ccc2O1 | inactive |
| COc1ccc(C#Cc2ccc3c(c2)O[C@H](CN(C)S(=O)(=O)c2ccccc2F)[C@@H](C)CN([C@H](C)CO)S3(=O)=O)cc1 | inactive |
| COc1ccc(N2CCN(c3nc(NCCO)nc(N4CCOCC4)n3)CC2)cc1 | inactive |
| NC(=O)CN1C(=O)C(=O)c2cc(Cl)ccc21 | inactive |
| C[C@@H]1CN([C@@H](C)CO)C(=O)c2cc(NC(=O)Nc3ccc(F)cc3)ccc2O[C@@H]1CN(C)S(C)(=O)=O | inactive |

| Compound | cytotoxicity call |
| --- | --- |
| Cn1cnc(S(=O)(=O)N2CC[C@H](O)[C@@H]2Cc2cnn(C)c2)c1 | inactive |
| C[C@@H]1CCCCO[C@@H](CN(C)C(=O)NC2CCCCC2)[C@H](C)CN([C@H](C)CO)C(=O)c2cc(NS(=O)(=O)c3ccccc3)ccc2O1 | inactive |
| CC(C)c1cn(CC[C@H]2CC[C@H](N)[C@@H](CO)O2)nn1 | inactive |
| Cn1c(=O)c2c(nc(NCCN)n2C)n(C)c1=O | inactive |
| C[C@@H]1CN([C@H](C)CO)C(=O)c2cccc(NS(=O)(=O)c3ccc(Cl)cc3)c2O[C@@H]1CN(C)C(=O)Nc1ccc(C(F)(F)F)cc1 | active |
| COc1ccc2c(c1)OC1c3ccc(OC)cc3OCC21 (stereo not given) | inactive |
| C[C@@H]1CCCCO[C@H](CN(C)S(=O)(=O)c2ccc(Cl)cc2)[C@@H](C)CN([C@H](C)CO)C(=O)c2cc(NC(=O)Nc3ccc(F)cc3)ccc2O1 | inactive |
| CC(C)/C=C1\CC/C(=C\c2ccc(C(F)(F)F)cc2)C1=O | active |
| C[C@@H]1CCCCO[C@@H](CN(C)Cc2ccc(C(F)(F)F)cc2)[C@H](C)CN([C@H](C)CO)C(=O)c2cc(NC(=O)Nc3ccc(F)cc3)ccc2O1 | inactive |
| N[C@H]1CCCN(Cc2cccc(O)c2)C1 | inactive |
| C[C@@H]1CCCCO[C@@H](CN(C)C(=O)c2ccccc2)[C@H](C)CN([C@H](C)CO)C(=O)c2cc(NS(=O)(=O)c3ccc(Cl)cc3)ccc2O1 | inactive |
| COc1ccccc1C#Cc1ccc2c(c1)O[C@@H](CN(C)Cc1cncnc1)[C@H](C)CN([C@H](C)CO)S2(=O)=O | inactive |
| Cc1ccc(S(=O)(=O)N(C)C[C@@H]2OCCCC[C@H](C)Oc3ccc(NC(=O)CCC(F)(F)F)cc3C(=O)N([C@@H](C)CO)C[C@@H]2C)cc1 | active |
| C[C@@H]1CN([C@H](C)CO)C(=O)c2cccc(NS(=O)(=O)c3ccc(F)cc3)c2O[C@@H]1CN(C)Cc1ccc(-c2ccccc2)cc1 | inactive |
| O=C1O[C@@H](c2ccccc2)[C@@H](c2ccccc2)N2[C@@H](c3ccc(O)cc3)[C@]3(C(=O)Nc4ccc(C#CC5=CCCCC5)cc43)[C@@H](C(=O)NC[C@H](O)c3ccccc3)[C@H]12 | inactive |
| O=C(C[C@H]1CC[C@H]2[C@@H](COC[C@@H](O)CN2S(=O)(=O)c2ccc(F)cc2)O1)N[C@@H]1CCN(Cc2ccccc2)C1 | inactive |
| C[C@@H]1CN([C@@H](C)CO)C(=O)c2cc(N(C)C)ccc2O[C@@H](C)CCCCO[C@@H]1CN(C)Cc1ccc(C(F)(F)F)cc1 | inactive |
| COc1ccc(CN(C)C[C@@H]2OCCCC[C@H](C)Oc3ccc(NS(=O)(=O)c4cccs4)cc3C(=O)N([C@H](C)CO)C[C@@H]2C)cc1 | inactive |
| Cc1noc(C)c1NC(=O)N(C)C[C@H]1OCCCC[C@H](C)Oc2ccc(NC(=O)CCC(F)(F)F)cc2C(=O)N([C@@H](C)CO)C[C@H]1C | inactive |
| CO[C@@H](CN(C)S(=O)(=O)c1cccc(Cl)c1)[C@@H](C)CN([C@@H](C)CO)S(=O)(=O)c1cccc(Cl)c1 | inactive |
| CCOCc1c[nH]c(=O)[nH]c1=O | inactive |

| Compound | cytotoxicity call |
| --- | --- |
| O=c1[nH]snc1N1CCCCC1 | inactive |
| C[C@H]1CN([C@@H](C)CO)C(=O)c2cc(C3=CCCCC3)cnc2O[C@@H]1CN(C)C(=O)CN1CCOCC1 | inactive |
| C[C@@H]1CCCCO[C@@H](CN(C)Cc2ccncc2)[C@H](C)CN([C@@H](C)CO)C(=O)c2cc(NC(=O)Nc3ccccc3)ccc2O1 | inactive |
| C[C@@H]1CN([C@H](C)CO)S(=O)(=O)c2ccc(-c3ccncc3)cc2O[C@H]1CN(C)S(=O)(=O)c1ccccc1F | inactive |
| CCCN(C)C[C@H]1OCCCC[C@@H](C)Oc2ccc(NC(=O)Nc3ccc(C(F)(F)F)cc3)cc2C(=O)N([C@@H](C)CO)C[C@H]1C | active |
| C[C@@H]1CN([C@H](C)CO)C(=O)c2cc(NS(C)(=O)=O)ccc2O[C@@H]1CN(C)C(=O)Nc1ccc2c(c1)OCO2 | inactive |
| COc1ccc(S(=O)(=O)N(C)C[C@H]2OCCCC[C@H](C)Oc3ccc(NC(=O)c4ccccc4)cc3C(=O)N([C@H](C)CO)C[C@@H]2C)cc1 | inactive |
| CO[C@@H]1CN(C)C(=O)c2ccc(NS(=O)(=O)c3cn(C)cn3)cc2OC[C@H](C)N(CCC(F)(F)F)C[C@@H]1C | inactive |
| CO[C@H]1CN(C)C(=O)c2cc(NC(=O)NC3CCCCC3)ccc2OC[C@@H](C)N(CCc2ccccc2)C[C@H]1C | inactive |
| COc1cccc(C#Cc2ccc([C@@H]3[C@@H](CO)N4C(=O)CN(S(=O)(=O)c5ccccc5C)C[C@H]34)cc2)c1 | inactive |
| CC(=O)N1CC2(CCN(CC(=O)N3CCOCC3)CC2)C[C@@H]1C(=O)O | inactive |
| C[C@H](CO)N1C[C@H](C)[C@@H](CN(C)S(=O)(=O)c2ccc(F)cc2)Oc2ccc(NC(=O)C3CC3)cc2C1=O | inactive |
| C=CC[C@@H](CC(=O)N(CCO)Cc1ccccc1)C(=O)N[C@H](COC(=O)[C@@H](CC=C)CC(=O)OC(C)(C)C)Cc1c[nH]c2ccccc12 | inactive |
| C[C@@H]1CN([C@H](C)CO)C(=O)c2cc(NC(=O)Cc3ccccc3)ccc2O[C@@H](C)CCCCO[C@H]1CN(C)S(=O)(=O)c1ccc(F)cc1 | inactive |
| COC(=O)C=Cc1cc(OC)c(OC)c(OC)c1 | inactive |
| Oc1c(I)cc(Cl)c2cccnc12 | active |
| CCS(=O)(=O)N1CC[C@]2(CC1)CN(Cc1ccc3c(c1)OCO3)[C@H](CO)c1c2c2ccc(cc2n1C)OC | inactive |
| Nc1ncnc2c1ncn2CCN1CCCCC1 | inactive |
| O=C1/C(=C/c2cn(-c3ccccc3)nc2-c2ccc(OCc3ccc(Cl)cc3)cc2)SC(=S)N1CCS(=O)(=O)O | inactive |
| C[C@H](CO)N1C[C@H](C)[C@H](CN(C)Cc2ccc(-c3ccccc3)cc2)Oc2ccc(NS(=O)(=O)c3ccc(F)cc3)cc2CC1=O | active |
